Hits are enriched below; roughly 6.2% of the tested compounds scored in any of these assays.
NTR1 agonist = activates human neurotensin receptor 1; P30989; NTR1-U2OS beta-arrestin-GFP spot imaging, agonist mode; activation, % at 20 µM; 0.17% of 330,000 active; AID 493036;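 active = activation at or above 40% of the spot to cytoplasm intensity ratio, with at least 20 cells analyzed; inconclusive = wells under 20 cells, flagged as cytotoxic or low count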
SUMO Mot1 rescue = SUMOylation pathway inhibition by Mot1-301 growth rescue | 1% of 320,000 active | S. cerevisiae Mot1-301 growth rescue, ATP luminescence, 38.5C; percent above DMSO median, 100 means doubled | AID 2716 | growth rescue, % at 18.8 µM;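 active = every valid replicate shows activation above 250% relative to neutral control wells; inactive = the rest, any valid replicate at or below 250%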
AI-2 QS modul = modulates the Vibrio harveyi AI-2 quorum sensing system. AID 2094. activity change, % at 7.5 µM. 0.4% of 300,000 active. Vibrio harveyi JMH597 AI-2 luminescence/OD600 ratio, 9 h; stronger effect = lower value; strain lacks LuxN and CqsS sensors; 0 = neutral-control median; in the data active = activity change below about -75%, passing the limit was not always enough; inconclusive = no clear call, values can overlap the other calls;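 also: luminescence divided by OD600 gain over 9 h not by final OD600 alone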
GRIN3A LBD mod = NR3A (human) ligand-binding domain modulation; 2.5% of 340,000 active; Tm shift relative to glycine control, % at 25 µM; NR3A LBD differential scanning fluorimetry, Tm shift; 0% = protein alone, 100% = glycine-bound protein; AID 1259313;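 active = melting temperature shift of at least 10% of the positive control shift, at one fixed dose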
AHR activator = activates the human aryl hydrocarbon receptor. P35869. AHR-responsive luciferase reporter cells, luminescence. activation, % at 5 µM. 2.5% of 320,000 active. AID 2796; in the data active = activation above about 47%
Target sequence (P35869 whole entry, looked up): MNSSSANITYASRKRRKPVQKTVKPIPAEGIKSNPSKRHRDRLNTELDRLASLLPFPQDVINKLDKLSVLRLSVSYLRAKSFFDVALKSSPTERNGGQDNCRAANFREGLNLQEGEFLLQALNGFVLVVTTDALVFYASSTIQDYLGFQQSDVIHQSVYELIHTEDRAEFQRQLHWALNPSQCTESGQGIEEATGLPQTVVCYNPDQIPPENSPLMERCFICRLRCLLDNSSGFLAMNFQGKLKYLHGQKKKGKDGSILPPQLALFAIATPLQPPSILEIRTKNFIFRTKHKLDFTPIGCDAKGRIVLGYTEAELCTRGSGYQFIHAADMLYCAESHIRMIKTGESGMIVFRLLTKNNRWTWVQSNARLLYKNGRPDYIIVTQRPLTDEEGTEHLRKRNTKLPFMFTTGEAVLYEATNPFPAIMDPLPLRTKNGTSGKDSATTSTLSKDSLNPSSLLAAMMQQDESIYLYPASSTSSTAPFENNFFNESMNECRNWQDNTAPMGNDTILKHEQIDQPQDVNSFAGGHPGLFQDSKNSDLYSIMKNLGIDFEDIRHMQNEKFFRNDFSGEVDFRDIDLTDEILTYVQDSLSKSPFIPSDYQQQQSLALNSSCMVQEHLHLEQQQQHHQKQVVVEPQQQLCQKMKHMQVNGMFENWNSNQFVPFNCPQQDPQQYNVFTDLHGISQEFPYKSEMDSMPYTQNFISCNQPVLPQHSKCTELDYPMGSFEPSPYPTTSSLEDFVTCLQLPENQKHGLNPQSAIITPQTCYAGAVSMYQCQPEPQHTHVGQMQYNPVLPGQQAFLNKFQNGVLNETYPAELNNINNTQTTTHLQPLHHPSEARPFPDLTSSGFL
H9c2 protect = protects H9c2 cardiomyocytes from peroxide injury; H2O2 injury protection, ATPLite, 2 h; protection from H2O2 cell death, % at 20 µM; 0.63% of 360,000 active;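 active = compounds giving at least 50% protection of heart cells from peroxide-induced death in the single-dose screen, raw or plate-pattern-corrected value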
AHR act cf = confirmation of human aryl hydrocarbon receptor activators; activation, % at 9 µM; 87% of 2,300 active; AID 2845; human cells, AHR-responsive luciferase reporter, luminescence; shares compounds with AHR activator; in the data active = activation above about 49%;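 also: HepG2 hepatoma cells carrying a DRE-driven firefly luciferase reporter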
PXR act counter = PXR activation, counter-screen for AHR activators. activation, % at 11.6 µM. shares compounds with AHR activator. cell-based PXR reporter, luciferase luminescence. 88% of 2,300 active. AID 434939; in the data active = activation above about 11%;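 also: human hepatoma DPX-2 cells expressing full-length human PXR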
A number is an active result; i = inactive; ? = inconclusive; nt = no result shown.

SMILES	NTR1 agonist	SUMO Mot1 rescue	AI-2 QS modul	GRIN3A LBD mod	AHR activator	H9c2 protect	AHR act cf	PXR act counter
CCOc1ccc(-c2cc(C)n3nc(C(N)=O)cc3n2)cc1	i	i	i	i	79.2	i	67.7	nt
Cc1cccc(C(=O)Nc2ccnc(-c3cccnc3)n2)c1	i	i	i	i	i	i	nt	nt
Cc1ccc(-c2csc3nnc(SCc4csc(C)n4)n23)cc1	i	i	i	i	i	i	nt	nt
S=C(NCc1ccc2[nH]c3c(c2c1)CCCC3)Nc1ccccc1	i	i	i	i	112	i	71	36
Fc1ccc(/C=N/Nc2ncnc3nc[nH]c23)cc1F	i	i	i	i	103.3	i	64.5	32.4
Cc1ccsc1C(=O)N1CCCC(C)(C(=O)O)C1 (stereo not given)	nt	nt	nt	nt	nt	i	nt	nt
OC[C@@H]1CN(Cc2ccc3c(c2)OCO3)C[C@H](n2cnc3c(NCc4ccc(F)cc4)ncnc32)O1	nt	nt	nt	nt	nt	i	nt	nt
O=C(Nc1nccs1)c1ccc(Cl)s1	i	i	i	i	i	i	nt	nt
O=C(/C=C/c1cccc(Cl)c1)NCc1ccncc1	i	i	i	i	i	i	nt	nt
Clc1ccc(C2=NN=C3COc4ccccc4N3C2)cc1	i	i	i	i	88	i	118	24
Cc1cccc(C(=O)Nc2ccnc(-c3ccncc3)n2)c1	i	i	i	i	99	i	48	i
CCOC(=O)Cc1cc(-c2ccc(O)cc2)nc2ccc3ccccc3c12	i	i	i	18.4	101.5	i	91.8	nt
COc1ccc(NC(=S)NNC(=O)Cn2nc([N+](=O)[O-])cc2C)cc1	i	i	i	i	i	i	nt	nt
CC(C)(C)c1ccc(C(=O)Nc2nnc(Cc3c[nH]c4ccccc34)s2)cc1	i	i	i	26	90	i	88	14
Cn1/c(=N\NC(=O)c2ccccc2Cl)sc2ccccc21	i	i	i	i	136	i	126	53
Cc1c(C(=O)/C=C/c2cccs2)oc2ccc(F)cc12	i	i	i	i	81	i	103	76
COC(=O)/C(=C(O)\C=C\c1ccccc1[N+](=O)[O-])c1nc2ccccc2[nH]1	i	i	i	i	92	68	113	47
Cc1cccc(NC(=O)c2cc3ccccc3o2)c1	i	i	i	i	i	i	nt	nt
O=[N+]([O-])c1cccc2ccc(/C=C/c3cccc(Br)c3)nc12	i	i	i	23.0	175.1	i	120.7	25.3
Cc1ccc2nc(SCC(=O)Nc3cc([N+](=O)[O-])ccc3F)[nH]c2c1	i	i	i	i	i	i	nt	nt
O=C(N/N=C/c1ccc(-c2ccccc2Cl)o1)c1ccccc1	i	i	i	i	i	i	nt	nt
CCOC(=O)c1sc2ccccc2c1NC(=O)c1coc2ccccc2c1=O	i	i	i	i	i	i	nt	nt
Cc1[nH]c(C)c(S(=O)(=O)N2CCN(c3ccccc3)CC2)c1C(=O)N1CCCCC1	i	i	i	i	i	i	nt	nt
Cc1ccc(C)c(NC(=S)c2ccc3ccccc3n2)c1	i	i	i	i	88	i	104	16
O=C(COC(=O)c1ccccc1SCC(=O)N1CCCC1)NC1CCS(=O)(=O)C1 (stereo not given)	i	i	i	i	i	i	nt	nt
SMILES	NTR1 agonist	SUMO Mot1 rescue	AI-2 QS modul	GRIN3A LBD mod	AHR activator	H9c2 protect	AHR act cf	PXR act counter
Brc1cccc(-c2nnc(-c3ccccc3)o2)c1	i	i	nt	i	121	i	134	28
O=C(Nc1nccs1)c1sc2cc(Cl)ccc2c1Cl	i	i	i	i	80	i	110	18
CCCC(=O)Nc1nn(C)c2nc3cc(C)ccc3cc12	i	i	i	nt	84.8	nt	53.0	nt
Nc1cccc(-c2nc3ccccc3s2)c1	i	i	i	i	115.9	i	96.3	i
Cc1cc(C)cc(OCC(=O)O/N=C(\N)c2ccccn2)c1	i	i	?	i	i	i	nt	nt
COc1cccc(OC)c1C(=O)Nc1sc2c(c1C(N)=O)CCN(Cc1ccccc1)C2	i	i	i	i	129	i	85	59
CCN(CC)S(=O)(=O)c1ccc(Cl)c(NC(=O)COc2ccccc2[N+](=O)[O-])c1	i	i	i	i	i	i	nt	nt
CC1c2cc3c(cc2CCN1C(=O)c1cccc(F)c1)OCCCO3 (stereo not given)	i	i	i	i	i	i	nt	nt
CNC(=S)N/N=C/c1cn(CCOc2ccccc2OC)c2ccccc12	i	i	i	i	80	i	62	110
CN(NC(=O)NN(C)C(=O)c1ccccc1)C(=O)c1ccccc1	nt	nt	nt	i	nt	i	nt	nt
COc1cccc(C#Cc2c(C=O)n(C)c3ccccc23)c1	i	i	nt	i	110	i	130	43
C/C(=N\NC(=O)c1nnn(-c2nonc2N)c1-c1ccccc1)c1cccnc1	i	i	i	i	nt	i	nt	nt
COc1ccc2nc(SC(C)C(=O)NC3CCCCC3)[nH]c2c1 (stereo not given)	i	nt	nt	i	nt	i	nt	nt
O=C(NCc1cccnc1)c1ccc(-c2ccccc2[N+](=O)[O-])o1	i	i	i	i	87	i	95	39
O=S(=O)(Nc1c(S(=O)(=O)c2ccccc2)c2nc3ccccc3nc2n1C1CCCCC1)c1ccccc1	nt	i	i	i	i	i	nt	nt
O=C(Cn1nc(CNc2ccc(Cl)cc2)[n+]2c1CCCCC2)c1ccc(Br)cc1	i	i	i	i	100.2	i	i	23.8
Cc1cccc(NC(=O)C2CCCN(c3cnccn3)C2)c1 (stereo not given)	i	nt	i	i	87.8	i	70.4	31.6
Cc1ccc(-c2csc3ncnc(SCC(=O)Nc4nnc(C)s4)c23)cc1	i	i	i	i	i	i	nt	nt
COc1ccc(C(=O)N[C@H](C(=O)OCCCOC(=O)[C@@H](NC(=O)c2ccc(OC)cc2)C(C)C)C(C)C)cc1	nt	nt	nt	i	nt	i	nt	nt
c1ccc(Nc2nc(-c3cccnc3)cs2)nc1	i	i	i	34	166	i	74	41
COc1ncnc2c1cnn2-c1ccccc1	i	i	i	i	i	i	nt	nt
Nc1nc(-c2cccnc2)nc2sc3c(c12)CCCC3	i	i	i	i	118	i	90	72
CC(=O)Nc1nc(C)c(-c2csc(Nc3ccccn3)n2)s1	i	i	i	22	116	i	108	32
COc1ccc(C2=CCCCCC2)cc1OC	nt	nt	nt	nt	nt	i	nt	nt
COc1ccccc1Nc1nc(-c2ccccc2O)nc2ccccc12	i	i	i	i	i	i	nt	nt
O=C(C(O)c1ccccc1)N1N=C(c2ccccc2)CC1(O)C(F)(F)F (stereo not given)	i	i	i	i	nt	i	nt	nt
COc1cccc(Nc2nc(-c3cccnc3)cs2)c1	i	i	i	i	108	i	127	13
Cc1ccc(NCC(=O)N/N=C/c2c[nH]c3ccccc23)cc1	i	i	i	24	158	i	111	19
